Measurements published in paper PMC7819943, “Rice protein-binding microarrays: a tool to detect cis-acting elements near promoter regions in rice”.
In all, about 39,000 sequences were measured (“fluorescence intensity (a.u.)”: median about 4,300, highest 2% from about 39,000 on). The entries come from a sample that favours the highest values as a whole.

These sequences were tested against T1, OsSMF1 (Oryza sativa, UniProt Q6ZLB0 1-436) (assay: protein-binding microarray (RPBM); PBS, 2% BSA, 51.3 ng/ul salmon testes DNA, 50 uM zinc acetate, 200 nM TF, 25 C, 1 h; high values mean tight binding). Details: protein: recombinant; tags: N-terminal polyhistidine and DsRed monomer fusion (pET32a); chain copies: 2; label: CyDye5-dUTP incorporated in the synthesized complementary strand; 3' TTTTT single-stranded linker to array surface; dsDNA, one strand shown.
T1 sequence: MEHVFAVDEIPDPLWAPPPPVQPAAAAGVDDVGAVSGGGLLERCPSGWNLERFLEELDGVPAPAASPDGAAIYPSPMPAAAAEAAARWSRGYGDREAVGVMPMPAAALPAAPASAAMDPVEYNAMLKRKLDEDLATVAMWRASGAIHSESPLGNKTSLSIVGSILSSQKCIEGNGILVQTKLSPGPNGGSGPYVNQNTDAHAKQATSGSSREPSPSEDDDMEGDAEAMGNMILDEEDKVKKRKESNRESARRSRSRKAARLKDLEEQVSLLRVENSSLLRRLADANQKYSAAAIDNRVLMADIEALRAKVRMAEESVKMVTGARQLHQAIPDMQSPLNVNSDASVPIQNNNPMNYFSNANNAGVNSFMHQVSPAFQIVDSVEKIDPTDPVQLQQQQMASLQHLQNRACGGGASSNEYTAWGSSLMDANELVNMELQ
How it was run: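 The binding signal for each feature is its fluorescence intensity in arbitrary units. An Axon 4000B scanner was used to read a custom Agilent array that had been made double-stranded with Cy5-dUTP primer extension, blocked with 2% BSA, incubated at 25 °C for 1 h with 200 nM protein in PBS, 2% BSA, salmon testes DNA and 50 µM zinc acetate, and washed. The protein was an N-terminal polyhistidine–DsRed transcription factor fusion from E. coli BL21-CodonPlus, purified on Ni–NTA.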
With “GCACAGGCTTGACACCAGTCGAGCCGAGCCGAAACCCCGTCGGAGTCACCTAGTGCAG” the binding signal was 3270 fluorescence intensity (a.u.).
With “GCCGATTGCAATTTCGTCATCACTGCGGTTAGGATTACACCGGAGTCACCTAGTGCAG” the binding signal was 4340 fluorescence intensity (a.u.).
“TATTTTGGAGCGGACGAAGTAATAATATAGTACACGTCGGCGGAGTCACCTAGTGCAG” was tested, and the binding signal was 5310 fluorescence intensity (a.u.).
With “AAATTCGTTCTACAACTAAACAGGTTGCTTCAGAGTGCAACGGAGTCACCTAGTGCAG” the binding signal was 30800 fluorescence intensity (a.u.).
With “ACAGGTAGCTCCATATCTTGTTCATATTGACATACACAATCGGAGTCACCTAGTGCAG” the binding signal was 31500 fluorescence intensity (a.u.).
“AATGGGGCTATAGGTAATTATGCTTAGAAGTCCGGTTCATCGGAGTCACCTAGTGCAG” was tested, and the binding signal was 5130 fluorescence intensity (a.u.).
With “GGCCCCACATGTCATCTCCTCCCTTTCTTCTTCCTCCCCTCGGAGTCACCTAGTGCAG” the binding signal was 4040 fluorescence intensity (a.u.).
With “TCCTTCGATTCCAAGCATATAGTAATATATGACACGATGCCGGAGTCACCTAGTGCAG” the binding signal was 5000 fluorescence intensity (a.u.).
In the case of “CGTAAGCGCCACGTTAATGCCACGTGGGGCGAAGACCTAGCGGAGTCACCTAGTGCAG”, the binding signal is reported as 15100 fluorescence intensity (a.u.).
“TTTTCCGGATCGAATTGCCACGTAAGCGCCACGTCAATGACGGAGTCACCTAGTGCAG” was tested, and the binding signal was 48300 fluorescence intensity (a.u.).
With “TTATGATGTAATTAGGCTCAAAAGATTCGTCTCGCAATTTCGGAGTCACCTAGTGCAG” the binding signal was 44200 fluorescence intensity (a.u.).
With “GCATAGGAAGGTGACATGGCATATCCATGTGGCGATTTTGCGGAGTCACCTAGTGCAG” the binding signal was 7280 fluorescence intensity (a.u.).
In the case of “CAATAAACCGGTGGTTGGACCGGTCCAACCAATAAACCAGCGGAGTCACCTAGTGCAG”, the binding signal is reported as 43900 fluorescence intensity (a.u.).
In the case of “TTCTAATTACTATTTAAGCTTATCCTAATTAACTCACATGCGGAGTCACCTAGTGCAG”, the binding signal is reported as 3230 fluorescence intensity (a.u.).
With “GTATATGCGTCATGTGCGTCTTCCCTGTCACGAGTGCGTGCGGAGTCACCTAGTGCAG” the binding signal was 7200 fluorescence intensity (a.u.).
In the case of “CAAATGCCACCTAAGCGCCACGTCAACCCCATAGACTAGGCGGAGTCACCTAGTGCAG”, the binding signal is reported as 34200 fluorescence intensity (a.u.).
For “AGGAAGGAAGGAAGCAAAATGCTGACGTGTACATAAACCGCGGAGTCACCTAGTGCAG”, the binding signal was 16000 fluorescence intensity (a.u.).
In the case of “CTCACTGACGTAGGTTTATTGTACCTATTCTAATTAAGGCCGGAGTCACCTAGTGCAG”, the binding signal is reported as 39400 fluorescence intensity (a.u.).
In the case of “ATGACGATGGTTAATCCAAATAACATATTGGCCCGGGTTCCGGAGTCACCTAGTGCAG”, the binding signal is reported as 49900 fluorescence intensity (a.u.).
In the case of “CTAGTTCGCCTTCCACGTACGCACTTGGCGTCGTATCTGCCGGAGTCACCTAGTGCAG”, the binding signal is reported as 6440 fluorescence intensity (a.u.).
For “GCACCTCGTTAGGCTTCATGGTCATGGCTCGTCGCTGACGCGGAGTCACCTAGTGCAG”, the binding signal was 6120 fluorescence intensity (a.u.).
“TTAGACACGTAGGTGCCATGTCAGCCAAAACCACCGAGGGCGGAGTCACCTAGTGCAG” was tested, and the binding signal was 17100 fluorescence intensity (a.u.).
In the case of “GCCGCTTCGATGCTGGCGGCAGGGTGGGGCGGGGATGCCTCGGAGTCACCTAGTGCAG”, the binding signal is reported as 6170 fluorescence intensity (a.u.).
“TGAACAATGTTACAAATCACTTTATCGGATGAAGAAATGACGGAGTCACCTAGTGCAG” was tested, and the binding signal was 46400 fluorescence intensity (a.u.).
“TGCGATTGATTCGGTATTAGAGCCTGCATACGTGTCATCTCGGAGTCACCTAGTGCAG” was tested, and the binding signal was 22100 fluorescence intensity (a.u.).
With “CTTTGTCTTAGTATGGTGACTGGTTGCAAATTGATTTGGTCGGAGTCACCTAGTGCAG” the binding signal was 3410 fluorescence intensity (a.u.).
In the case of “GTGTGGTTTTGCTGATGTGGCGCTGACGTGGCGATATTGACGGAGTCACCTAGTGCAG”, the binding signal is reported as 48500 fluorescence intensity (a.u.).
In the case of “AGAAGAAGAGGAAGCTGTGGGTCAGGTGGGTTTCCGCCCACGGAGTCACCTAGTGCAG”, the binding signal is reported as 41300 fluorescence intensity (a.u.).
“AATGTAAGTCATTCTAGCATTTCTCATTAACATCAATATGCGGAGTCACCTAGTGCAG” was tested, and the binding signal was 3240 fluorescence intensity (a.u.).
For “TTATTTTGGTCAGTTGAAGTGTGGAAAATGGTGAAAATCTCGGAGTCACCTAGTGCAG”, the binding signal was 3880 fluorescence intensity (a.u.).
With “TCGGGTGAGCGAGTGAGTGGGCGAGGAGGCGCGGCGGCGGCGGAGTCACCTAGTGCAG” the binding signal was 3800 fluorescence intensity (a.u.).
In the case of “CTGCTTGAATCCTTCTCGCTGAGCTGGCCTGCAGCCTTTTCGGAGTCACCTAGTGCAG”, the binding signal is reported as 7190 fluorescence intensity (a.u.).
In the case of “ACTATCAAGTTCGGATTAACCGAACCAATACAACCACTCACGGAGTCACCTAGTGCAG”, the binding signal is reported as 21900 fluorescence intensity (a.u.).
With “CCGCGCTCACCTGCCGGGCGTGGCGCGCCGCGGTGGCCTCCGGAGTCACCTAGTGCAG” the binding signal was 3140 fluorescence intensity (a.u.).
“ATGGACTGTTTTGTCAACTAAGTAATGCATGACACGTGGACGGAGTCACCTAGTGCAG” was tested, and the binding signal was 14500 fluorescence intensity (a.u.).
With “GCGGTTTCCTAGTTGACTGACCAAACAATTCATATATATTCGGAGTCACCTAGTGCAG” the binding signal was 6140 fluorescence intensity (a.u.).
With “TGAACACGAACGCGACGCTTCTTCTGTCACGTACGCCCGTCGGAGTCACCTAGTGCAG” the binding signal was 3200 fluorescence intensity (a.u.).
In the case of “GCGGCTCGCCGTCATATGCGACGTGGCATGCACGACGCCGCGGAGTCACCTAGTGCAG”, the binding signal is reported as 14300 fluorescence intensity (a.u.).
“TTTAGTAGTTTGAAAAGCATACGCGCGGAAACCGAGCAAGCGGAGTCACCTAGTGCAG” was tested, and the binding signal was 3190 fluorescence intensity (a.u.).
In the case of “AATCAAACTTTCAATTTTAGCGTGAACTAAACACACCCTTCGGAGTCACCTAGTGCAG”, the binding signal is reported as 3680 fluorescence intensity (a.u.).
With “AACGTCGGTTCCCAAACATTTGTTTTCCTTACCAATCGGGCGGAGTCACCTAGTGCAG” the binding signal was 3490 fluorescence intensity (a.u.).
In the case of “TTCTCTTCCAAAGGAAATGTATAAATCCACCATTAACTTTCGGAGTCACCTAGTGCAG”, the binding signal is reported as 19900 fluorescence intensity (a.u.).
